Laboratory results: PubChem BioAssay
Where “and” joins values, the source holds several entries; their conditions need not be identical. Identical values can stand only once. Calls of active or inactive are those of the source.

Assays:
[1] = test system: Plasmodium falciparum Sir2 (PF13_0152, Sir2A); assay: pfSir2 binders on small-molecule microarrays, primary screen, biochemical, small-molecule microarray, 635 nm fluorescence (AID 1098); settings: small-molecule microarray binding, fluorescence 635 nm; higher = more signal;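 note: score merges spot fluorescence intensity with its signal-to-noise ratio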
[2] = small-molecule microarray binders of probe aDKK1, primary screen, biochemical, biotinylated probe, 635/667 nm fluorescence (AID 1099); settings: higher = more signal;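 note: score merges 667nm spot fluorescence with signal to noise across triplicate slides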
[3] = small-molecule microarray binders of probe aCHRDL2, primary screen, biochemical, biotinylated probe, 635/667 nm fluorescence (AID 1100); settings: higher = more signal
[4] = splicing luciferase reporter signal modulators, primary screen, spliceosome inhibition project, cell-based, HEK293, splice +/- reporter (AID 1101); settings: luminescence, 24 h, higher = more signal, called active from +8 up or from −8 down;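 note: HEK293 cells carrying a splicing-competent luciferase reporter gene; test concentration not given here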
[5] = biological target: Fibroblast growth factor 10 (Homo sapiens) (UniProt O15520); assay: FGF10 binders on small-molecule microarrays, primary screen, biochemical, small-molecule microarray, 635 nm fluorescence (AID 1102); settings: FGF10 binding, fluorescence 635 nm, higher = more signal
[6] = test system: glycogen synthase kinase-3 (GSK3A per assay name; protocol says GSK3B); assay: GSK3 binders on small-molecule microarrays, primary screen, biochemical, small-molecule microarray, 635 nm fluorescence, GSK3A (AID 1103); settings: small-molecule microarray binding, fluorescence 635 nm; higher = more signal; note: the record names both GSK3A and GSK3B
[7] = biological target: Epidermal growth factor receptor (Homo sapiens) (UniProt P00533); assay: EGFR binders on small-molecule microarrays, primary screen, biochemical, small-molecule microarray, 635 nm fluorescence (AID 1104); settings: EGFR binding, higher = more signal;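 note: score merges 667 nm emission intensity with spot signal to noise over triplicate slides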
[8] = biological target: Follistatin-related protein 3 (Homo sapiens) (UniProt O95633); assay: FSTL3 binders on small-molecule microarrays, primary screen, biochemical, small-molecule microarray, 635 nm fluorescence (AID 1105); settings: FSTL3 binding, higher = more signal;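 note: score merges emission near 667 nm and signal to noise per printed spot across three slides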
[9] = biological target: Dickkopf-related protein 1 (Homo sapiens) (UniProt O94907); assay: DKK1 binders on small-molecule microarrays, primary screen, biochemical, small-molecule microarray, 635 nm fluorescence scan (AID 1106); settings: DKK1 binding, higher = more signal;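 note: score merges emission near 667 nm with signal to noise over three replicate slides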
[10] = test system: Inhibin beta A chain (activin A); assay: INHBA (activin A) binders on microarrays, primary screen, biochemical, small-molecule microarray, 635 nm fluorescence scan (AID 1107); settings: small-molecule microarray binding, higher = more signal;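 note: mouse activin A protein probed at 4.33 µg/mL on printed slides; score merges bound-protein fluorescence near 667 nm with spot signal-to-noise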
[11] = test system: Human papillomavirus type 1a protein E7 (residues 44-93); assay: HPV1a E7 fragment binders on microarrays, primary screen, biochemical, small-molecule microarray, residues 44-93, 635 nm fluorescence (AID 1108); settings: small-molecule microarray binding, fluorescence 635 nm; higher = more signal;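 note: E7 fragment applied at 1 µg/mL in TBST for 1 h at 4 C; score combines spot fluorescence with its signal to noise ratio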
[12] = modulators of HCV replicon luciferase signal, primary screen, HCV replication inhibitor project, Huh7 cells, luciferase reporter (AID 1109); settings: 48 h, higher = more signal;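 note: huh7 hepatoma cells harbouring a luciferase neomycin HCV replicon reporter; luciferase luminescence as measure of HCV replicon replication; test concentration not given here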
[13] = biological target: Left-right determination factor 2 (Homo sapiens) (UniProt O00292); assay: LEFTY2 binders on small-molecule microarrays, primary screen, biochemical, small-molecule microarray, 635 nm fluorescence scan (AID 1110); settings: LEFTY2 binding, higher = more signal
[14] = biological target: Calmodulin-1 (Homo sapiens) (UniProt P0DP23); assay: CALM1 binders on microarrays, EGTA buffer, profiling panel, biochemical, small-molecule microarray, Cy5-labelled CALM1 (AID 1111); settings: Cy5-CALM1 binding fluorescence, higher = more signal;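 note: labelled calmodulin applied in Tris saline Tween buffer holding calcium plus EGTA and DTT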
[15] = biological target: Calmodulin-1 (Homo sapiens) (UniProt P0DP23); assay: calcium-bound CALM1 binders on microarrays, profiling panel, artefact control for SMM control-protein annotation, biochemical, small-molecule microarray, Cy5-labelled CALM1, plus calcium (AID 1112); settings: Cy5-CALM1 binding fluorescence, higher = more signal;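 note: score merges spot fluorescence with signal to noise from triplicate slides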
[16] = small-molecule microarray binders of probe aWnt5a, primary screen, biochemical, biotinylated probe, 635/667 nm fluorescence (AID 1113); settings: higher = more signal;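 note: score merges 667 nm fluorescence intensity with signal-to-noise per printed feature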
[17] = small-molecule microarray binders of probe aShh, primary screen, biochemical, biotinylated probe, 635/667 nm fluorescence (AID 1114); settings: higher = more signal;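 note: probe is biotin-labelled aShh protein from a stem cell growth factor screen; measures binding of labelled protein to compounds printed on the slide; score merges feature fluorescence at 667 nm with signal-to-noise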
[18] = small-molecule microarray binders of probe aNog, primary screen, biochemical, biotinylated probe, 635/667 nm fluorescence (AID 1115); settings: higher = more signal;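 note: probe is biotinylated aNog protein used at 0.15 µg/mL for 1 h at 4 C; z-score combines 667 nm fluorescence of each spot with its signal to noise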
[19] = biological target: Torsin-1A-interacting protein 1 (Homo sapiens) (UniProt Q5JTV8); assay: LAP1 binders from COS7 cell lysate, primary screen, small-molecule microarray, 635/667 nm fluorescence (AID 1116); settings: COS7-hLAP1 lysate binding, 635 nm fluorescence, higher = more signal
[20] = biological target: Alpha-bungarotoxin (Bungarus multicinctus) (UniProt P60615); assay: alpha-bungarotoxin binders on microarray, profiling panel, artefact control for SMM control protein annotation, biochemical, small-molecule microarray, Alexa647 label, 635/667 nm fluorescence (AID 1117); settings: alpha-BTX-A647 binding fluorescence, higher = more signal
Sequence of Alpha-bungarotoxin (Bungarus multicinctus) (P60615 whole entry, looked up): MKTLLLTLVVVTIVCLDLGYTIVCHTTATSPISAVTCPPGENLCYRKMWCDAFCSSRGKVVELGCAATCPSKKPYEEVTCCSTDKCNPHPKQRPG

Sequence of Left-right determination factor 2 (Homo sapiens) (O00292 whole entry, looked up): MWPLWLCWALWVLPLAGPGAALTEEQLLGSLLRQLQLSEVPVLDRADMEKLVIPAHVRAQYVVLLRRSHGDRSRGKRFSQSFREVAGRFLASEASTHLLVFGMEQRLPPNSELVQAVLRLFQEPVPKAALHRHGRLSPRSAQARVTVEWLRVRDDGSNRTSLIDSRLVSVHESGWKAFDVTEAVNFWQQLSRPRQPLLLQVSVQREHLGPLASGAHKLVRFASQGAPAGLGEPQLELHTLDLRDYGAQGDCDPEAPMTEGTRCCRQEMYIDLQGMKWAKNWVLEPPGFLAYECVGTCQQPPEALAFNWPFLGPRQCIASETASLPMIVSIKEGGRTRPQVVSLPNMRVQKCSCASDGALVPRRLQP
Sequence of Dickkopf-related protein 1 (Homo sapiens) (O94907 whole entry, looked up): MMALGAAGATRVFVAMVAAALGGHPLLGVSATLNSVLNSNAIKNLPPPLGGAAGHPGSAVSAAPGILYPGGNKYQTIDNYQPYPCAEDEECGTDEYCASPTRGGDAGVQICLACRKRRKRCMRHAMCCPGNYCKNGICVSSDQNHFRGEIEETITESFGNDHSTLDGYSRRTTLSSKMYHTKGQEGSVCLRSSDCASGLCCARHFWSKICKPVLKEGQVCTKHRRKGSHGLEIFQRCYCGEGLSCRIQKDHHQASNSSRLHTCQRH
Sequence of Epidermal growth factor receptor (Homo sapiens) (P00533 whole entry, looked up): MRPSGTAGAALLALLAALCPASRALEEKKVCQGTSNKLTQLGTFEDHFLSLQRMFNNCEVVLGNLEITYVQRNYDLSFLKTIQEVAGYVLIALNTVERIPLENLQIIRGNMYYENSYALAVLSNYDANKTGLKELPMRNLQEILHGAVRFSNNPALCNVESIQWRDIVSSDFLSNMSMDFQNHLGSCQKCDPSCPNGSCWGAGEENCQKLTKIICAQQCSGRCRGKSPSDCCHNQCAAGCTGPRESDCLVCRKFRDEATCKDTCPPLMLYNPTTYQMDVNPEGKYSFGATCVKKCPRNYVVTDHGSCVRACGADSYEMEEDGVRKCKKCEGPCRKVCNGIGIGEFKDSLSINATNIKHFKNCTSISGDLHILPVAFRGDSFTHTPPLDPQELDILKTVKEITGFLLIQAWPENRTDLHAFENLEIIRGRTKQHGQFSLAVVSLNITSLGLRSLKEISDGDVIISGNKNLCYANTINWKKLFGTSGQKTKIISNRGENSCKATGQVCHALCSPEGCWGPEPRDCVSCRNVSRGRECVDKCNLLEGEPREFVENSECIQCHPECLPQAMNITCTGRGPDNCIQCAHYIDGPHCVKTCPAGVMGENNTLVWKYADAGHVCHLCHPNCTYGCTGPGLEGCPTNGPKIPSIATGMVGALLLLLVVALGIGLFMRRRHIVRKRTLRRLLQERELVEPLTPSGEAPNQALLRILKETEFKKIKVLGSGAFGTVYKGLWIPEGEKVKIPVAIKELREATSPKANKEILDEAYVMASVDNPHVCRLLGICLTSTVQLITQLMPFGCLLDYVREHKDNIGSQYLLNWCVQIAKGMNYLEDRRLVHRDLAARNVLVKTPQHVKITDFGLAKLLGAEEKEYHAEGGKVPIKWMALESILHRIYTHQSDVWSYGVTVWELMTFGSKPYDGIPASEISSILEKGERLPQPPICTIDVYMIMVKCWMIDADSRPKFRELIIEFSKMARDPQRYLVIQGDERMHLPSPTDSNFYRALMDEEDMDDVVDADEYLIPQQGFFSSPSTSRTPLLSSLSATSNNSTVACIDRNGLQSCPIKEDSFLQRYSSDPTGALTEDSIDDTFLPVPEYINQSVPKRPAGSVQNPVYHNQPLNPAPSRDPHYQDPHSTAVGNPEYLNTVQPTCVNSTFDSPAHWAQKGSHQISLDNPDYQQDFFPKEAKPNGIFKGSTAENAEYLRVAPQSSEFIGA
Sequence of Torsin-1A-interacting protein 1 (Homo sapiens) (Q5JTV8 whole entry, looked up): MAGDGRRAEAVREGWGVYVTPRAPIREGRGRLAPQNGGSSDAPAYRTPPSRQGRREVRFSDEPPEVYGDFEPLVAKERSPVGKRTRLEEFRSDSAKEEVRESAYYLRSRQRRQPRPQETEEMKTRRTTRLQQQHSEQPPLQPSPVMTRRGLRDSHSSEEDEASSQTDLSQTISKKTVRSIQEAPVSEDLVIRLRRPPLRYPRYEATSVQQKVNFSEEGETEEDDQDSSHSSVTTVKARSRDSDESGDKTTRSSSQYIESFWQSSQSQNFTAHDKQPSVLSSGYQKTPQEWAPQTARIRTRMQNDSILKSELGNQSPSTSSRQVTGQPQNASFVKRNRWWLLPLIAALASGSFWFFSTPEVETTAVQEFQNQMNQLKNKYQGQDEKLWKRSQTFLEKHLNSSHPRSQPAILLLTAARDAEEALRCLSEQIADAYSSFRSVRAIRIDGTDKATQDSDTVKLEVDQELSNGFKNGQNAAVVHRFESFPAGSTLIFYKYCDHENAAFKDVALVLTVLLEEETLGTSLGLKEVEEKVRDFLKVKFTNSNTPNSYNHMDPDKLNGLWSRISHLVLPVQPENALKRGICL
Sequence of Fibroblast growth factor 10 (Homo sapiens) (O15520 whole entry, looked up): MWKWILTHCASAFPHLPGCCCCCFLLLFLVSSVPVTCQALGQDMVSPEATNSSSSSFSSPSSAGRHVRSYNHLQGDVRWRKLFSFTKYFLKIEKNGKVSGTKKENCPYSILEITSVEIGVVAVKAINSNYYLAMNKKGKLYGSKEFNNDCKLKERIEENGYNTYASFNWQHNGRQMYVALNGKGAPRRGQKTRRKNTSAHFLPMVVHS
Sequence of Follistatin-related protein 3 (Homo sapiens) (O95633 whole entry, looked up): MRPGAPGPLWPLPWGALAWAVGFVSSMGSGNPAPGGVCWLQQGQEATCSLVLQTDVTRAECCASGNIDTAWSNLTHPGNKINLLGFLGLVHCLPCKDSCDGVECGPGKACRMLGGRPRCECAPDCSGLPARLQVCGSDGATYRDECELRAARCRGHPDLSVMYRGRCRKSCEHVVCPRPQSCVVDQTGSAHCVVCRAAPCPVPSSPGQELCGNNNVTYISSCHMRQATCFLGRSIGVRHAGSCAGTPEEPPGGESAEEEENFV

Compound | composite z-score [1] | composite z-score [2] | composite z-score [3] | z-score [4] | composite z-score [5] | composite z-score [6] | composite z-score [7] | composite z-score [8] | composite z-score [9] | composite z-score [10] | composite z-score [11] | z-score [12] | composite z-score [13] | composite z-score [14] | composite z-score [15] | composite z-score [16] | composite z-score [17] | composite z-score [18] | composite z-score [19] | composite z-score [20]
C=CCN(C(=O)C1N(C(C)(C)CO)C(=O)C2C(C(=O)O)C3C=CC21O3)C(C)(C)C (stereo not given) | -0.0242 and 0.712 | 0.338 and 0.0018 | 1.06 and 1.01 | 0.153 (inactive) and -0.231 (inactive) | -0.95 and -1.33 | -1.24 and -1.03 | -2.18 and -1.68 | -2.45 and -2.42 | -2.28 and -3.04 | -3 and -3.14 | -0.898 and 0.0796 | -0.276 and -0.577 | -3.78 and -1.84 | -0.742 and -0.353 | 0.271 and 0.369 | -0.286 and -0.148 | -0.138 | -0.183 and -0.0144 | -1.69 and 3.03 | -2.08 and 1.04
CCCNC(=O)OC[C@H]1O[C@H](CCON=C(C)CCN2CCc3nc(-c4ccccc4)c(-c4ccccc4)cc3C2)C=C[C@@H]1Oc1ccc(OC)cc1 | 0.274 | -0.128 | -0.155 | -0.0345 (inactive) | 0.0705 | -0.0859 | 0.0142 | 0.254 | 0.431 | 0.67 | 0.518 | -3.28 | 0.135 | -0.0233 | -0.0536 | -0.0535 | -0.0299 | -0.321 | 0.32 | 0.316
COC(=O)[C@@]1(Cc2ccc(F)cc2)[C@H]2c3cc(C(=O)N4CCCC4)n(Cc4c(CO)[nH]cc(C)c4=O)c3C[C@H]2CN1C(=O)c1ccccc1 | 1.47 and 1.53 | 2.17 and -0.115 | 1.29 and 0.955 | -1.48 (inactive) and -0.107 (inactive) | 0.822 and 0.461 | -0.252 and 0.368 | 0.704 and -0.2 | 0.0376 and -0.36 | -0.198 and -0.57 | 1.02 and 1.31 | 0.866 and 0.952 | -1.31 and -1.38 | -0.0537 and -0.837 | 1.41 and 0.252 | 0.249 and 0.299 | 1.02 and 0.132 | 2.2 and 0.182 | 2.71 and 1.27 | 0.959 and 1.72 | 0.234 and -0.124
C=CCN(C(=O)C1N(C(C)(C)CO)C(=O)C2C(C(=O)O)C3C=CC21O3)c1ccc(OC)cc1 (stereo not given) | -0.138 and 0.012 | 0.0931 and -0.0192 | 1.23 and 1.02 | -1.01 (inactive) and 0.0922 (inactive) | -0.966 and -2.03 | -0.751 and -1.28 | -1.84 and -1.43 | -2.02 and -2.33 | -4.14 and -3.71 | -1.01 and -5.89 | -0.391 and -1.24 | 1.82 and -0.0108 | -2 and -4.13 | -0.547 and -0.928 | 0.455 and -0.116 | -0.256 and -0.116 | 0.0611 and -0.283 | 0.265 and -0.0827 | 1.86 and -0.125 | -2.34 and -2.48
COC(=O)C1=C(C)N(Cc2ccccc2)[C@]23O[C@](C(=O)OC)(C(=O)N2[C@@H]1c1ccccc1)[C@@H](C(=O)OC)[C@H]3C(=O)OC | -0.16 and 0.25 | -0.188 and -0.2 | -0.248 and -0.593 | -0.259 (inactive) and 0.0138 (inactive) | 0.393 and 0.372 | -0.969 and 0.317 | -0.574 and 0.608 | -1.14 and 0.664 | -0.0647 and 0.549 | 0.59 and 0.153 | -1.08 and 0.025 | -0.685 and 1.33 | -0.2 and 0.674 | -0.602 and 0.395 | -0.636 and -0.505 | -0.173 and -0.16 | -0.123 and -0.0553 | -0.394 and -0.255 | 0.118 and 0.409 | -1 and -0.239
C[C@@]1([C@@H](NC(=O)Cc2ccccc2)c2ccc(-c3ccccc3)cc2)C[C@H]1C1CCCCC1 | 0.334 and 0.359 and 0.301 | 1.14 and 1.83 and -0.112 | 0.775 and 1.08 and 0.538 | -4.09 (inactive) and -1.68 (inactive) and 0.868 (inactive) | 0.543 and 0.838 and 0.0825 | 0.271 and 0.234 and 0.826 | -0.0372 and 0.289 and -0.265 | -0.008 and -0.172 and 0.156 | -0.193 and -0.286 and -0.719 | 1.3 and 1.08 and 0.556 | 0.208 and 0.778 and 1.16 | -2.39 and -1.33 and -0.271 | -0.109 and -0.069 and 0.118 | 1.7 and 1.95 and 1.63 | 1.26 and 1.28 and 0.753 | 0.631 and 1.04 and 0 | 2.22 and 2.04 and -0.493 | 0.292 and 1.37 and 1.17 | -0.288 and -0.307 and 0.775 | 1 and 0.582 and 1.93
CCOC(=O)[C@H](CC(C)C)NC(=O)CCC1CC(OC(=O)NCc2cccc3ccccc23)CC2(CCCC(COC(=O)NCc3ccccc3)O2)O1 (stereo not given in full) | 0.929 | -0.299 | -0.103 | -2.18 (inactive) | -0.242 | -0.97 | -0.152 | -0.499 | -0.311 | 0.493 | -0.931 | -0.132 | -0.0479 | -0.195 | -0.559 | -0.152 | -0.282 | -0.0029 | -0.61 | -0.274
C=CCN(CCCC)C(=O)C1N(c2ccc(CCO)cc2)C(=O)C2C(C(=O)O)C3C=CC21O3 (stereo not given) | -1.39 and 1.08 | -0.112 and -0.229 | 0.354 and 1.07 | -0.378 (inactive) and 0.182 (inactive) | -1.48 and -1.93 | -1.54 and -1.22 | -1.51 and -2.06 | -1.76 and -2.15 | -2.31 and -3.32 | -1.59 and -3.61 | -2.07 and -0.32 | -0.213 and 1.02 | -2.86 and -4.53 | -0.828 and -1.3 | 0.33 and 0.554 | -0.221 and -0.296 | 0.0796 and 0.292 | -0.265 and -0.565 | -0.994 and -1 | -0.577 and -1.86
C=CCN(Cc1ccccc1)C(=O)C1N(CCOCCO)C(=O)C2C(C(=O)O)C3C=CC21O3 (stereo not given) | 0.824 and 1.03 | 0.0606 and -0.027 | 1 and 1.1 | -1.11 (inactive) and -0.281 (inactive) | -1.09 and -0.997 | -0.419 and -0.793 | -2.36 and -1.85 | -2.65 and -2.12 | -2.78 and -2.98 | -2.4 and -2.13 | -0.445 and -0.308 | 0.0184 and -0.0316 | -3 and -3.39 | -0.711 and -0.795 | 0.473 and -0.0792 | -0.228 and -0.208 | -0.138 and -0.276 | 0.238 and -0.341 | 3.99 and -0.887 | -2.86 and -1.73
CCOC(=O)[C@@H]1CC2O[C@]23C[C@@H]1C(=O)N1CCC[C@@H]1[C@H]3O[Si](C)(C)C(C)(C)C (stereo not given in full) | -0.494 and -0.107 | -0.557 and -0.234 | -0.645 and -0.63 | 0.559 (inactive) and 0.577 (inactive) | -0.438 and 0.433 | -0.755 and 0.491 | -0.133 and -0.303 | -0.937 and 0.184 | 0.389 and 0.364 | 0.456 and 0.999 | -1.22 and -0.182 | -0.417 and -0.4 | -0.125 and 0.446 | -0.46 and -0.641 | -0.748 and -0.252 | -0.251 and -0.124 | -0.299 and -0.197 | -0.321 and -0.134 | -0.826 and -0.136 | 0.102 and -0.667
